Data on five compounds can be found in PubChem BioAssay.

Where “and” joins values, the source holds several entries; their conditions need not be identical. Equal values may be shown once. Calls of active or inactive are those of the source.

In assay [1] the test system is Plasmodium falciparum Sir2 (PF13_0152, Sir2A). Nature of the assay: pfSir2 binders on small-molecule microarrays, primary screen, biochemical, small-molecule microarray, 635 nm fluorescence (AID 1098).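 Note: score merges spot fluorescence intensity with its signal-to-noise ratio.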 Conditions: small-molecule microarray binding, fluorescence 635 nm; higher = more signal.
Assay [2] in a line: small-molecule microarray binders of probe aDKK1, primary screen, biochemical, biotinylated probe, 635/667 nm fluorescence (AID 1099).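 Note: score merges 667nm spot fluorescence with signal to noise across triplicate slides.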 Conditions: higher = more signal.
Assay [3] can be described thus: small-molecule microarray binders of probe aCHRDL2, primary screen, biochemical, biotinylated probe, 635/667 nm fluorescence (AID 1100). Conditions: higher = more signal.
Assay [4] can be described thus: splicing luciferase reporter signal modulators, primary screen, spliceosome inhibition project, cell-based, HEK293, splice +/- reporter (AID 1101).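 Note: HEK293 cells carrying a splicing-competent luciferase reporter gene; test concentration not given here.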 Conditions: luminescence, 24 h, higher = more signal, called active from +8 up or from −8 down. A general note: In a reporter assay the amount or activity of a reporter protein is the signal.
For assay [5], the target named is Fibroblast growth factor 10 (Homo sapiens) (UniProt O15520). In words: FGF10 binders on small-molecule microarrays, primary screen, biochemical, small-molecule microarray, 635 nm fluorescence (AID 1102). Conditions: FGF10 binding, fluorescence 635 nm, higher = more signal.
Assay [6] has as its system glycogen synthase kinase-3 (GSK3A per assay name; protocol says GSK3B). Nature of the assay: GSK3 binders on small-molecule microarrays, primary screen, biochemical, small-molecule microarray, 635 nm fluorescence, GSK3A (AID 1103). Note: the record names both GSK3A and GSK3B. Conditions: small-molecule microarray binding, fluorescence 635 nm; higher = more signal.
Assay [7] has as its target Epidermal growth factor receptor (Homo sapiens) (UniProt P00533). In words: EGFR binders on small-molecule microarrays, primary screen, biochemical, small-molecule microarray, 635 nm fluorescence (AID 1104).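 Note: score merges 667 nm emission intensity with spot signal to noise over triplicate slides.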 Conditions: EGFR binding, higher = more signal.
Assay [8] addresses Follistatin-related protein 3 (Homo sapiens) (UniProt O95633). In words: FSTL3 binders on small-molecule microarrays, primary screen, biochemical, small-molecule microarray, 635 nm fluorescence (AID 1105).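 Note: score merges emission near 667 nm and signal to noise per printed spot across three slides.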 Conditions: FSTL3 binding, higher = more signal.
Assay [9] concerns the target Dickkopf-related protein 1 (Homo sapiens) (UniProt O94907). Nature of the assay: DKK1 binders on small-molecule microarrays, primary screen, biochemical, small-molecule microarray, 635 nm fluorescence scan (AID 1106).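 Note: score merges emission near 667 nm with signal to noise over three replicate slides.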 Conditions: DKK1 binding, higher = more signal.
Assay [10] has as its system Inhibin beta A chain (activin A). Nature of the assay: INHBA (activin A) binders on microarrays, primary screen, biochemical, small-molecule microarray, 635 nm fluorescence scan (AID 1107).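 Note: mouse activin A protein probed at 4.33 µg/mL on printed slides; score merges bound-protein fluorescence near 667 nm with spot signal-to-noise.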 Conditions: small-molecule microarray binding, higher = more signal.
Assay [11] deals with Human papillomavirus type 1a protein E7 (residues 44-93). Nature of the assay: HPV1a E7 fragment binders on microarrays, primary screen, biochemical, small-molecule microarray, residues 44-93, 635 nm fluorescence (AID 1108).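 Note: E7 fragment applied at 1 µg/mL in TBST for 1 h at 4 C; score combines spot fluorescence with its signal to noise ratio.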 Conditions: small-molecule microarray binding, fluorescence 635 nm; higher = more signal.
A short description of assay [12]: modulators of HCV replicon luciferase signal, primary screen, HCV replication inhibitor project, Huh7 cells, luciferase reporter (AID 1109).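 Note: huh7 hepatoma cells harbouring a luciferase neomycin HCV replicon reporter; luciferase luminescence as measure of HCV replicon replication; test concentration not given here.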 Conditions: 48 h, higher = more signal.
Assay [13] concerns the target Left-right determination factor 2 (Homo sapiens) (UniProt O00292). In words: LEFTY2 binders on small-molecule microarrays, primary screen, biochemical, small-molecule microarray, 635 nm fluorescence scan (AID 1110). Conditions: LEFTY2 binding, higher = more signal.
The target of assay [14] is Calmodulin-1 (Homo sapiens) (UniProt P0DP23). In words: CALM1 binders on microarrays, EGTA buffer, profiling panel, biochemical, small-molecule microarray, Cy5-labelled CALM1 (AID 1111).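 Note: labelled calmodulin applied in Tris saline Tween buffer holding calcium plus EGTA and DTT.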 Conditions: Cy5-CALM1 binding fluorescence, higher = more signal.
The target is the same in assay [15]. Nature of the assay: calcium-bound CALM1 binders on microarrays, profiling panel, artefact control for SMM control-protein annotation, biochemical, small-molecule microarray, Cy5-labelled CALM1, plus calcium (AID 1112).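 Note: score merges spot fluorescence with signal to noise from triplicate slides.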 Conditions: Cy5-CALM1 binding fluorescence, higher = more signal.
Assay [16] is described as follows: small-molecule microarray binders of probe aWnt5a, primary screen, biochemical, biotinylated probe, 635/667 nm fluorescence (AID 1113).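 Note: score merges 667 nm fluorescence intensity with signal-to-noise per printed feature.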 Conditions: higher = more signal.
Assay [17] in a line: small-molecule microarray binders of probe aShh, primary screen, biochemical, biotinylated probe, 635/667 nm fluorescence (AID 1114).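 Note: probe is biotin-labelled aShh protein from a stem cell growth factor screen; measures binding of labelled protein to compounds printed on the slide; score merges feature fluorescence at 667 nm with signal-to-noise.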 Conditions: higher = more signal.
Assay [18] can be described thus: small-molecule microarray binders of probe aNog, primary screen, biochemical, biotinylated probe, 635/667 nm fluorescence (AID 1115).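 Note: probe is biotinylated aNog protein used at 0.15 µg/mL for 1 h at 4 C; z-score combines 667 nm fluorescence of each spot with its signal to noise.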 Conditions: higher = more signal.
The target of assay [19] is Torsin-1A-interacting protein 1 (Homo sapiens) (UniProt Q5JTV8). Nature of the assay: LAP1 binders from COS7 cell lysate, primary screen, small-molecule microarray, 635/667 nm fluorescence (AID 1116). Conditions: COS7-hLAP1 lysate binding, 635 nm fluorescence, higher = more signal.
Assay [20] addresses Alpha-bungarotoxin (Bungarus multicinctus) (UniProt P60615). Nature of the assay: alpha-bungarotoxin binders on microarray, profiling panel, artefact control for SMM control protein annotation, biochemical, small-molecule microarray, Alexa647 label, 635/667 nm fluorescence (AID 1117). Conditions: alpha-BTX-A647 binding fluorescence, higher = more signal.

Chain of Fibroblast growth factor 10 (Homo sapiens) (O15520 whole entry, looked up): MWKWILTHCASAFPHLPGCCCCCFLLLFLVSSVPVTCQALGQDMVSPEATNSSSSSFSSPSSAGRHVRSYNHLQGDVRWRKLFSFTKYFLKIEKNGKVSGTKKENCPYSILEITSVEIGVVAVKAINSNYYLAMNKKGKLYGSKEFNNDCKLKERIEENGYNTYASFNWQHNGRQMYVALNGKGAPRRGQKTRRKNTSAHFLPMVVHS
Chain of Torsin-1A-interacting protein 1 (Homo sapiens) (Q5JTV8 whole entry, looked up): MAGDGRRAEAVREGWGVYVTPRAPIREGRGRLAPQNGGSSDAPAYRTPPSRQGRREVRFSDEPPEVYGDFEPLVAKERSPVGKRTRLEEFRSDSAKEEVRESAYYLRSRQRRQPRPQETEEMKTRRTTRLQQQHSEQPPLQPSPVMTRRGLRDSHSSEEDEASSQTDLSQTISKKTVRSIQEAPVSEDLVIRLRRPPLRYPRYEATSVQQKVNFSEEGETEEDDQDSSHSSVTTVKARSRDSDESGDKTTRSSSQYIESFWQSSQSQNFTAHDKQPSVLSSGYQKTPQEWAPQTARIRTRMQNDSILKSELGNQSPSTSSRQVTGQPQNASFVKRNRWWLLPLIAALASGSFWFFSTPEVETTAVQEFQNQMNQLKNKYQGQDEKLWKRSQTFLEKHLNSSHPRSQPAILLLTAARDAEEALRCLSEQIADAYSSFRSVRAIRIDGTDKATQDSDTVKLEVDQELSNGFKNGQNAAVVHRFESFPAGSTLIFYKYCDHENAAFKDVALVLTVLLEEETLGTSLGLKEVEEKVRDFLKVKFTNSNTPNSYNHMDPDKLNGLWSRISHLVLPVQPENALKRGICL
Chain of Follistatin-related protein 3 (Homo sapiens) (O95633 whole entry, looked up): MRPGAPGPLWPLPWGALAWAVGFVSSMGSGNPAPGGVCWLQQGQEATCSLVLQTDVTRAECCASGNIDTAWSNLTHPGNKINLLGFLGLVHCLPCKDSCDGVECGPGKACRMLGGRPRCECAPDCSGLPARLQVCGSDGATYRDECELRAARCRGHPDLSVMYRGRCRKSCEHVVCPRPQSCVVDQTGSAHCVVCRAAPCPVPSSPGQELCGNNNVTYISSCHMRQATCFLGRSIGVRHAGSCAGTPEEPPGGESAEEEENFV
Chain of Dickkopf-related protein 1 (Homo sapiens) (O94907 whole entry, looked up): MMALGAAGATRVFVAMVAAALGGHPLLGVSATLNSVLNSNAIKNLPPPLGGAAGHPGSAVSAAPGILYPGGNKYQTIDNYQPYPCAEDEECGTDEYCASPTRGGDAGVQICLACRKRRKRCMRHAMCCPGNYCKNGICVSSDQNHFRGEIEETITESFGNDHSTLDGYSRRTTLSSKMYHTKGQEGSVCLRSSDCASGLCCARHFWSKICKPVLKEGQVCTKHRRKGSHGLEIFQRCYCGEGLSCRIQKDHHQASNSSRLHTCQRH
Chain of Left-right determination factor 2 (Homo sapiens) (O00292 whole entry, looked up): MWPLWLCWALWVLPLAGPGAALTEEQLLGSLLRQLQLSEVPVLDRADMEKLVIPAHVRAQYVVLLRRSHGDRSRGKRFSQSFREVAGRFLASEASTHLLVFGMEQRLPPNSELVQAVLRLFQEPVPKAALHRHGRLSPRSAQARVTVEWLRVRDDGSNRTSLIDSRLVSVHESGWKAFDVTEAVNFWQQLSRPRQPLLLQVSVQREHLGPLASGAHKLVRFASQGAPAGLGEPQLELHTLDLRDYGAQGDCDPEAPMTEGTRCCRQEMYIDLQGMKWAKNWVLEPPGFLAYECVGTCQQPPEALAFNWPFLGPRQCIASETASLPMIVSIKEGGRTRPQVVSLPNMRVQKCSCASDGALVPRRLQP
Chain of Alpha-bungarotoxin (Bungarus multicinctus) (P60615 whole entry, looked up): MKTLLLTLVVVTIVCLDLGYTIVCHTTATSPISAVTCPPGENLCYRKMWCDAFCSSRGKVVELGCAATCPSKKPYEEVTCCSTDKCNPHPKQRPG
Chain of Epidermal growth factor receptor (Homo sapiens) (P00533 whole entry, looked up): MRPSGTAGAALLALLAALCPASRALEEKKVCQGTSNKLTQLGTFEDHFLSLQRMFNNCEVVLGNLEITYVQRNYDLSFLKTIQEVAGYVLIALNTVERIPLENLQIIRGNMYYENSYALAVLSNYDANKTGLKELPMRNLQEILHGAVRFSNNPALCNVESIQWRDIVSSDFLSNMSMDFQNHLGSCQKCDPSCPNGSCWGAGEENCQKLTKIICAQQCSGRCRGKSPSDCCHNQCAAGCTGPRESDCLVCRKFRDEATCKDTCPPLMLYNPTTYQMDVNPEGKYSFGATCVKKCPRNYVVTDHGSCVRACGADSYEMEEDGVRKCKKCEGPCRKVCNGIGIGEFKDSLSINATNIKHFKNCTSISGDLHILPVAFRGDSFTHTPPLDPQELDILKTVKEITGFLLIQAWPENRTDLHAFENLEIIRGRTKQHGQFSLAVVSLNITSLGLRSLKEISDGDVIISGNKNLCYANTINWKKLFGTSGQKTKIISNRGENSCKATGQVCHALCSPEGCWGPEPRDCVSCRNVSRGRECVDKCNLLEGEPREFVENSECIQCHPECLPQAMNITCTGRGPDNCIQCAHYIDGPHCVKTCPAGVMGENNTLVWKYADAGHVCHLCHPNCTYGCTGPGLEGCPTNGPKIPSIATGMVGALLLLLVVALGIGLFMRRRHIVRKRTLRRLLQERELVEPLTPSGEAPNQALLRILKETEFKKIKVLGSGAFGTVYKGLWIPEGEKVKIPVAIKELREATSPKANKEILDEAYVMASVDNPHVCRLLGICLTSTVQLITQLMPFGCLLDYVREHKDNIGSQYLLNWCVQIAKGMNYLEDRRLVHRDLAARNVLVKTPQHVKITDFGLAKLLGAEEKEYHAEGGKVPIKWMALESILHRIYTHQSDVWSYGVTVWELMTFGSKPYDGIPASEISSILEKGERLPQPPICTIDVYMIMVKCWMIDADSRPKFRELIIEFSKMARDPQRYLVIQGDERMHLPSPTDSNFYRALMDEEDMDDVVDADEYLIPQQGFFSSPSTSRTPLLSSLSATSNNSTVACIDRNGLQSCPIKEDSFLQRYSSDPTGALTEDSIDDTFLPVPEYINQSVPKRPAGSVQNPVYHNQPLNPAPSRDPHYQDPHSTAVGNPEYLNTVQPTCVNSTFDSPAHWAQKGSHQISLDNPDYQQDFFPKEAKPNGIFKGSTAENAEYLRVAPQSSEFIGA

For `CC(C)[Si]1(C(C)C)OCc2cc(C3CC3)nc(CCc3ccccc3)c21`, the composite z-score in assay [1] was -0.534 and -0.371; in [2], 0.0295 and -0.146; in [3], 0.221 and -0.262; in [5], -0.348 and 0.0251; in assay [6] it was -0.897 and 0.178; in [7], 0.105 and 0.15. The composite z-score is -0.238 and 0.195 in assay [8]; -0.293 and 0.135 in assay [9]; 0.768 and 0.242 in assay [10]; -0.789 and 0.192 in assay [11]; 0.045 and 0.273 in assay [13]; 0.154 and -0.425 in assay [14]. In addition, the composite z-score is -0.253 and -0.002 in assay [15]; -0.15 and -0.0512 in assay [16]; -0.181 and -0.221 in assay [17]; 0.0732 and -0.0554 in [18]; -0.527 and 0.362 in [19]; 0.0536 and -0.448 in [20]. In addition, the z-score in assay [4] was -0.383 (inactive) and 0.693 (inactive); in [12], -0.745 and -0.958.

In the case of `C=CCN1C(=O)[C@]2(O[C@H](CCn3cc(CCO)nn3)[C@@H]([Si](C)(C)c3ccc(OC)cc3)[C@@H]2C)c2cc(N3C(=O)c4cccc5cccc3c45)ccc21`, the composite z-score in [1] is 0.306 and 1.07; in assay [2], -0.206 and -0.233; in [3], -0.106 and -0.142; in assay [5], 0.726 and 1.05; in assay [6] it was 0.26 and 0.521; in [7], -0.0684 and -0.247. The composite z-score in [8] is 0.228 and 0.181; in assay [9] it was -0.0095 and -0.0589; in [10], 0.538 and 0.516; in [11], 1.33 and 0.725; in assay [13] it was 0.238 and -0.0491; in assay [14], 0.345 and 0.772. The composite z-score in [15] was -0.0218 and 0.227; in assay [16], -0.0203 and 0.0079; in [17] it was 0.0048 and 0.14; in assay [18], -0.136 and -0.0115; in assay [19], 1.11 and 0.749; in assay [20] it was 0.334 and 0.366. The z-score in assay [4] is -4 (inactive) and -3.52 (inactive); in assay [12] it was -5.11 and -5.13.

Turning to `C=C[C@H](OC)[C@@H](O)c1ccc(OCCO)cc1`, the composite z-score was 0.972 and 1.8 in assay [1]; -0.458 and -0.428 in assay [2]; 0.915 and 0.789 in assay [3]; -1.07 and -0.623 in assay [5]; -1.69 and -0.885 in assay [6]; -2.13 and -1.16 in assay [7]. Further, the composite z-score in assay [8] was -1.95 and -1.72; in assay [9] it was -1.55 and -0.654; in assay [10] it was -0.731 and -1.25; in [11], -1.76 and -0.748; in [13], -1.51 and -1.36; in assay [14], -1.51 and -0.219. Also, the composite z-score was -0.045 and -0.319 in assay [15]; -0.262 and -0.213 in assay [16]; -0.276 and -0.221 in assay [17]; -0.674 and -0.402 in [18]; 0.376 and -0.199 in assay [19]; -1.55 and -1.04 in [20]. For the same compound, the z-score in [4] is -0.957 (inactive) and -0.233 (inactive); in assay [12] it was -0.142 and 1.09.

Take `CC(C)=NOCc1ccc(-c2cn([C@@H]3COC[C@H]3O)nn2)cc1`: the composite z-score in assay [1] was -0.257; in assay [2], -0.123; in [3] it was -0.764; in [5] it was 0.506; in [6], 0.114; in [7], 0.309. The composite z-score is 0.273 in assay [8]; 0.455 in assay [9]; 0.147 in assay [10]; -0.0942 in assay [11]; 0.679 in assay [13]; 0.676 in assay [14]. Also, the composite z-score in assay [15] was -0.358; in assay [16] it was -0.143; in assay [17], -0.17; in [18], -0.248; in [19] it was 0.507; in assay [20], -0.175. For the same compound, the results for the z-score in assay [4] and in [12] were 1.04 (inactive) and 0.28, respectively.

Regarding `C[C@@H]1CC[C@H]2C(=O)NC[C@@H](O)CN2[C@H]1c1ccc(Br)cc1`, the composite z-score in assay [1] is 0.102 and 0.107; in assay [2], -0.214 and -0.138; in assay [3] it was -0.0441 and -0.0598; in assay [5], -0.0319 and -0.141; in assay [6] it was -0.645 and -0.288; in [7] it was -0.251 and -0.159. Besides, the composite z-score in [8] was -0.348 and -0.394; in assay [9], -0.219 and -0.179; in assay [10], 0.747 and 0.211; in assay [11] it was 0.111 and -0.325; in assay [13], -0.0095 and 0.204; in assay [14], -0.234 and -0.448. Also, the composite z-score in assay [15] is -0.342 and -0.438; in assay [16], -0.0758 and -0.0405; in assay [17], -0.138 and 0.235; in assay [18], 0.0014 and -0.194; in [19] it was 0.36 and 0.348; in assay [20], 0.141 and -0.195. Moreover, the z-score is 0.338 (inactive) and 0.0732 (inactive) in assay [4]; -0.376 and -0.362 in [12].
